Source: the supplement of paper PMC13380429

Experiments:
[1] = tested on: Vero E6 infected with SARS-CoV-2; experiment: morphology score (similarity to uninfected cells); higher = more like uninfected cells; settings: 24 h
[2] = tested on: Vero E6 infected with SARS-CoV-2; experiment: SARS-CoV-2 infection rate relative to infected DMSO; higher = more infection, active = 60 or less; settings: 24 h

| Structure (SMILES) | morphology score [1] | SARS-CoV-2 infection rate [2] |
| --- | --- | --- |
| N#Cc1ccc(N(Cc2ccc(Br)cc2)n2cnnc2)cc1 (10 µM) | 0.208 | 102% (inactive) |
| C[C@]12CC[C@@H]3c4ccc(O)cc4C[C@@H](CCCCCCCCC[S+]([O-])CCCC(F)(F)C(F)(F)F)[C@H]3[C@@H]1CC[C@@H]2O (stereo not given in full) [fulvestrant] (10 µM) | -0.187 | 110% (inactive) |
| CN1CCCC(n2nc(Cc3ccc(Cl)cc3)c3ccccc3c2=O)CC1 (stereo not given) [azelastine] (10 µM) | 0.458 | 72% (inactive) |
| Cc1ccc(Cl)cc1N(CC(=O)Nc1c(F)cccc1F)S(C)(=O)=O (10 µM) | 0.0341 | 113% (inactive) |
| CCNC(=O)CC[C@H](N)C(=O)O [L-theanine] (10 µM) | 0.0421 | 102% (inactive) |
| CCC(=O)NCC[C@@H]1CCc2ccc3c(c21)CCO3 [ramelteon] (10 µM) | 0.00565 | 114% (inactive) |
| CN1C(C(=O)Nc2ccccn2)=C(O)c2ccccc2S1(=O)=O [piroxicam] (10 µM) | 0.184 | 98.5% (inactive) |
| COC[C@@H](c1ccc(C(F)(F)F)cc1)N1CCN(C2(C)CCN(C(=O)c3c(C)ncnc3C)CC2)C[C@@H]1C [vicriviroc] (10 µM) | 0.189 | 100% (inactive) |
| O=C(c1ccc(F)cc1)N1CCC[C@H](c2nc(-c3ccc(F)cc3)no2)C1 (10 µM) | 0.242 | 93.5% (inactive) |
| CCCCC(CC)CNC(=N)NC(=N)NCCCCCCNC(=N)NC(=N)NCC(CC)CCCC (stereo not given) [alexidine] (0.833333 µM) | -0.0694 | 104% (inactive) |
| O=c1c(-c2ccc(O)cc2)coc2c([C@@H]3O[C@H](CO)[C@@H](O)[C@H](O)[C@H]3O)c(O)ccc12 [puerarin] (10 µM) | 0.0648 | 98.5% (inactive) |
| COc1ccc(C(=O)c2c(C)n(CCN3CCOCC3)c3cc(I)ccc23)cc1 (10 µM) | 0.116 | 102% (inactive) |
| COCCCOc1cc(C[C@@H](C[C@H](N)[C@@H](O)C[C@H](C(=O)NCC(C)(C)C(N)=O)C(C)C)C(C)C)ccc1OC [aliskiren-hemifumarate] (10 µM) | -0.0367 | 110% (inactive) |
| O=C(Nc1cc(-c2ccccc2)nn1-c1ccccc1F)c1ccc([N+](=O)[O-])cc1 (10 µM) | 0.233 | 93.5% (inactive) |
| COc1cc2ncc(-c3ccccc3)nc2cc1OC [tyrphostin-AG-1296] (10 µM) | 0.195 | 108% (inactive) |
| Cc1[nH]c(/C=C2\C(=O)Nc3ccc(F)cc32)c(C)c1C(=O)NCCN1CCCC1 [toceranib] (0.833333 µM) | -0.0721 | 26% (active) |
| Cn1c2cc([S+](C)[O-])sc2c2cnn(Cc3cccc(N)c3)c(=O)c21 (stereo not given) (10 µM) | 0.0427 | 107% (inactive) |
| CCCCOc1ccc(-c2cncc(C(=O)NCc3cccnc3N3CCOCC3)c2)cc1Cl (10 µM) | -0.147 | 108% (inactive) |
| Cc1c(O)c(=O)n(-c2ccccc2)n1C [4-hydroxy-phenazone] (10 µM) | -0.0731 | 116% (inactive) |
| C[C@@H]1O[C@@H](O[C@H]2[C@H](Oc3cc(O)c4c(c3)O[C@H](c3ccc(O)cc3)CC4=O)O[C@H](CO)[C@@H](O)[C@@H]2O)[C@H](O)[C@H](O)[C@H]1O [Naringin (Naringoside)] (10 µM) | 0.254 | 106% (inactive) |

| Structure (SMILES) | morphology score [1] | SARS-CoV-2 infection rate [2] |
| --- | --- | --- |
| CSCC1CN(/N=C/c2ccc([N+](=O)[O-])o2)C(=O)O1 (stereo not given) [inimur] (10 µM) | 0.187 | 92% (inactive) |
| O=C1N[C@@H]2[C@@H](O)[C@@H](O)[C@H](O)[C@@H](CO)N2C1=O [kifunensine] (10 µM) | 0.19 | 94% (inactive) |
| Cc1cn2nc([C@@H]3CCCCN3C(=O)c3cc(Cl)ccc3NS(C)(=O)=O)cc2nc1N1CC[C@H](N)C1 [presatovir] (10 µM) | 0.215 | 89% (inactive) |
| Cn1cc(C2=C(c3cn(C4CCN(Cc5ccccn5)CC4)c4ccccc34)C(=O)NC2=O)c2ccccc21 [enzastaurin] (10 µM) | -0.0103 | 112% (inactive) |
| N[C@@H](CS(=O)O)C(=O)O [L-cysteinesulfinic-acid] (10 µM) | -0.0506 | 108% (inactive) |
| C[C@H](N[C@@H](CCc1ccccc1)C(=O)O)C(=O)N1Cc2ccccc2C[C@H]1C(=O)O [quinaprilat] (10 µM) | 0.0914 | 106% (inactive) |
| COC(=O)C1=C(C#N)NC(C)=C(C(=O)OC(C)C)C1c1cccc([N+](=O)[O-])c1 (stereo not given) [nilvadipine] (10 µM) | -0.0761 | 106% (inactive) |
| Cc1nc(N)sc1CCN [amthamine] (10 µM) | 0.148 | 92.5% (inactive) |
| N=C(N)Nc1ccc(Cl)cc1 [4-chlorophenylguanidine] (10 µM) | -0.231 | 114% (inactive) |
| CCc1nc2c(C)nc(C)cc2n1-c1ccc(CCNC(=O)NS(=O)(=O)c2ccc(C)cc2)cc1 [grapiprant] (10 µM) | 0.243 | 93.5% (inactive) |
| CCC(=O)OCC(=O)[C@@]1(OC(=O)CC)[C@@H](C)C[C@H]2[C@@H]3CCC4=CC(=O)C=C[C@]4(C)[C@@]3(F)[C@@H](O)C[C@@]21C (10 µM) | 0.138 | 104% (inactive) |
| O=C1NC(=O)c2c1c1c3ccccc3n3c1c1c2c2ccccc2n1C1CCC3O1 (10 µM) | -0.0614 | 108% (inactive) |
| Nc1ccn([C@@H]2CS[C@H](CO)O2)c(=O)n1 [lamivudine] (10 µM) | -0.00863 | 102% (inactive) |
| COc1ccc(CCC(=O)c2c(O)cc(O[C@@H]3O[C@H](CO)[C@@H](O)[C@H](O)[C@H]3O[C@@H]3O[C@@H](C)[C@H](O)[C@@H](O)[C@H]3O)cc2O)cc1O [Neohesperidin dihydrochalcone (Nhdc)] (10 µM) | 0.0549 | 99.5% (inactive) |
| CCC(c1ccccc1)c1c(O)c2ccccc2oc1=O (stereo not given) [phenprocoumon] (10 µM) | 0.0901 | 102% (inactive) |
| C[C@]12CC[C@@H]3c4ccc(O)cc4CC[C@H]3[C@@H]1CCC2=O [estrone] (10 µM) | -0.145 | 108% (inactive) |
| CNC(=O)[C@H]1O[C@@H](n2cnc3c(NCc4cccc(I)c4)nc(Cl)nc32)[C@H](O)[C@@H]1O (10 µM) | -0.0292 | 107% (inactive) |
| CN(C)CC[C@@](O)(c1ccccc1)c1ccccc1Cl [clofedanol] (10 µM) | -0.0705 | 110% (inactive) |
| CN(C)CCc1ccc(O)cc1 [hordenine] (10 µM) | 0.163 | 90.5% (inactive) |
| Cc1c(-c2cnccn2)ssc1=S [oltipraz] (10 µM) | -0.0383 | 109% (inactive) |

| Structure (SMILES) | morphology score [1] | SARS-CoV-2 infection rate [2] |
| --- | --- | --- |
| NC(=O)c1ncn([C@@H]2O[C@H](CO)[C@@H](O)[C@H]2O)n1 [ribavirin] (10 µM) | 0.0157 | 97.5% (inactive) |
| O=c1[nH]c(=O)n([C@H]2C[C@H](O)[C@@H](CO)O2)cc1F [floxuridine] (0.833333 µM) | -0.065 | 99% (inactive) |
| CC(C)Cc1ccc([C@@H](C)C(=O)NS(C)(=O)=O)cc1 [reparixin] (10 µM) | 0.135 | 100% (inactive) |
| C=CCNC(=O)c1cc([N+](=O)[O-])cc2c(=O)[nH]c(Nc3ccc(Cl)c(Cl)c3)nc12 (10 µM) | -0.137 | 108% (inactive) |
| Nc1ncnc2c1ncn2[C@H]1CC[C@@H](CO)O1 [dideoxyadenosine] (10 µM) | 0.103 | 99% (inactive) |
| N#Cc1ccc(-c2csc(NN=C3CCCC3)n2)cc1 [remodelin] (10 µM) | 0.0343 | 100% (inactive) |
| NC(=O)NC(=O)Cc1ccccc1 [phenacemide] (10 µM) | 0.0778 | 114% (inactive) |
| CN1C(=O)N(c2cc(Cl)cc(Cl)c2)C(=O)[C@]12CN(c1ccc(C(=O)O)cn1)C[C@H]2c1ccc(C#N)cc1 (10 µM) | 0.0204 | 114% (inactive) |
| O=c1oc(-c2ccc(C(F)(F)F)cc2)nn1Cc1cc(Cl)ccc1O (10 µM) | 0.593 | 39.5% (active) |
| COc1cc(N2CCC(N)CC2)ccc1Nc1ncc(Cl)c(-c2c[nH]c3ccccc23)n1 (0.833333 µM) | 0.205 | 102% (inactive) |
| C#C[C@]1(OC(=O)CCCCCC)CC[C@H]2[C@@H]3CCC4=CC(=O)CC[C@@H]4[C@H]3CC[C@@]21C [norethisterone-enanthate] (10 µM) | 0.146 | 96.5% (inactive) |
| Cc1ncc(CO)c(C=O)c1O [pyridoxal] (10 µM) | -0.165 | 109% (inactive) |
| CC(C)(F)C[C@H](N[C@@H](c1ccc(-c2ccc(S(C)(=O)=O)cc2)cc1)C(F)(F)F)C(=O)NC1(C#N)CC1 [odanacatib] (10 µM) | 0.161 | 96.5% (inactive) |
| CN1Cc2c(C(=O)OC(C)(C)C)ncn2-c2ccsc2C1=O (10 µM) | -0.00637 | 102% (inactive) |
| CCN(CC)C(=O)/C(C#N)=C/c1cc(O)c(O)c([N+](=O)[O-])c1 [entacapone] (10 µM) | 0.149 | 102% (inactive) |
| CC(C)NCCN(C(C)C)S(=O)(=O)c1ccc(Cl)cc1Cl (10 µM) | -0.0999 | 110% (inactive) |
| COc1ccc([C@@H]2CC(=O)c3c(O)cc(O)cc3O2)cc1O [hesperetin] (10 µM) | 0.0387 | 107% (inactive) |
| COc1cc2ncnc(Nc3ccc(O)c(Br)c3)c2cc1OC (10 µM) | -0.194 | 103% (inactive) |
| COCc1c(-c2ccc(NC(=O)Nc3cc(C(F)(F)F)ccc3F)c(F)c2)c2c(N)ncnn2c1CN1CCOCC1 (0.833333 µM) | 0.227 | 96.5% (inactive) |
| CCN(CC)CCNC(=O)c1cc(Cl)c(N)cc1OC [metoclopramide] (10 µM) | -0.00451 | 107% (inactive) |
